Consider 88 compounds from PubChem BioAssay AID1645853 (Buhrlage Lab, Dana-Farber Cancer Institute and Novartis …, 2021).

Screen size: about 47,000 compounds; about 2,000 (4.3%) were called active. Cut-off read from the data, not from the text of the source: active = inhibition above about 30%; inactive = the rest. Only a selection was taken, and actives are over-represented in it overall.

The assay deals with Ubiquitin carboxyl-terminal hydrolase 8 (Homo sapiens) (UniProt P40818). Briefly: blocks human USP8 ubiquitin-rhodamine cleavage (AID 1645853). The conditions noted are these: purified USP8, Ub-rhodamine cleavage fluorescence, 30 min; at 20 µM; stronger effect = higher value.
Chain of Ubiquitin carboxyl-terminal hydrolase 8 (Homo sapiens) (P40818 whole entry, looked up): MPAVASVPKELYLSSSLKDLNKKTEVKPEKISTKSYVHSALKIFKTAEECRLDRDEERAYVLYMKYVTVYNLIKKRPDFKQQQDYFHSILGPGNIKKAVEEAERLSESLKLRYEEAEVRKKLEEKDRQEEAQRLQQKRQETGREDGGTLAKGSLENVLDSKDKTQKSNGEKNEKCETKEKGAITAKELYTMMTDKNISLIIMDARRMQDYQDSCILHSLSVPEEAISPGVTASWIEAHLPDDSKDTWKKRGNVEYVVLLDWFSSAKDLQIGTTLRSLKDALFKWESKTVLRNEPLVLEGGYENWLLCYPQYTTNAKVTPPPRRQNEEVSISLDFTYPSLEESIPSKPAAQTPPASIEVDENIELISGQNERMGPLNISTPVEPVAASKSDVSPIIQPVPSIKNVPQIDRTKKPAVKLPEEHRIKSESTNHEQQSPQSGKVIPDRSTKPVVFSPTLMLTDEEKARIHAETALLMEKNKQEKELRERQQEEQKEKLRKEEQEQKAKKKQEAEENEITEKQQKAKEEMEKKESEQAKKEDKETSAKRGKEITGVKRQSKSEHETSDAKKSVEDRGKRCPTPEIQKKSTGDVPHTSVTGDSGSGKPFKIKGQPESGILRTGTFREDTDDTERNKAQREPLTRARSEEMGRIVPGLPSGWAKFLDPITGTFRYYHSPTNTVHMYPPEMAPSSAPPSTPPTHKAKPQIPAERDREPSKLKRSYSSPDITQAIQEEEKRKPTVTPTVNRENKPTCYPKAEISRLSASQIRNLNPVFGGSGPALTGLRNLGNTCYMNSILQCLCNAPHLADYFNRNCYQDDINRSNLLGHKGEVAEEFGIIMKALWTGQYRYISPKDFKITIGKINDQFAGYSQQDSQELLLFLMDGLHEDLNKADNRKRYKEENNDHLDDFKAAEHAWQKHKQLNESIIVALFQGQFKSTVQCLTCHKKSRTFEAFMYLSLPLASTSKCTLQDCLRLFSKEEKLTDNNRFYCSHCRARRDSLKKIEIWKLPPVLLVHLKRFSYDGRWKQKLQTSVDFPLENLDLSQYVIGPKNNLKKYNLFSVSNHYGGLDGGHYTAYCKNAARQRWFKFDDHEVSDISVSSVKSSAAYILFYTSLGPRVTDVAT
As usually defined, the inhibition is the change of the read-out against control, counted positive when it falls. With `O=S(=O)(c1ccccc1)N1CCCCCC1C1CCN(Cc2nc(C3CC3)no2)CC1` (stereo not drawn), the inhibition was -3.93% (inactive).

Consider `O=C(Cn1cncn1)N1CCN(C(c2ccccc2)c2ccccc2)CC1`, for which the inhibition was -4.21% (inactive).

In the case of `Cc1nc(-c2ccc(C(=O)NCc3ccc4c(c3)OCO4)cc2)cs1`, the inhibition was 7.04% (inactive).

Regarding `Cc1nn2c(S(=O)(=O)Nc3cccc(F)c3C)c(C)nc2s1`, the inhibition is 19.1% (inactive).

In the case of `O=C(CN1CCC(c2nc(-c3ccccc3)no2)CC1)Nc1ccccc1`, the inhibition was 3.46% (inactive).

With `CCOc1ccccc1NC(=O)Cc1cccs1`, the inhibition was 31.3% (active).

As to `COc1cccc(NC(=O)Nc2nccn(-c3ccccc3)c2=O)c1`, the inhibition is 5.06% (inactive).

Consider `CCc1cc(C2CCCN2C(=O)c2cc(-c3ccccc3F)no2)on1` (stereo not drawn), for which the inhibition is 0.852% (inactive).

Regarding `CCN1C(=O)CCC12CCCN(S(=O)(=O)c1cccc(C)c1)CC2` (stereo not drawn), the inhibition was -101% (inactive).

With `CCc1cccc(C)c1NC(=O)CSc1nc2c(c(=O)[nH]1)CCCC2`, the inhibition is 18% (inactive).

As to `Cc1ccc(NC(=O)NCc2nnnn2-c2ccccc2)cc1C`, the inhibition was 0.496% (inactive).

In the case of `Cc1ccc(-c2noc(-c3cccc(OCC(=O)N(C)C)c3)n2)cc1`, the inhibition was -30% (inactive).

Take `N#Cc1cccc(CSc2ncnc(N)n2)c1`: the inhibition was 18.1% (inactive).

As for `CCCN1CCC(N2C[C@@H]3CN(S(=O)(=O)c4ccccc4)C[C@@H]3C2)CC1`, the inhibition was -38.2% (inactive).

For the compound `O=S(=O)(Nc1ccc2[nH]ncc2c1)c1ccccc1Cl`, the inhibition is 47% (active).

For the compound `Cn1nnnc1-c1cc(Cl)cc(Cl)c1`, the inhibition is -13.4% (inactive).

Take `O=C(C1CCCCC1)N1CCN(c2ncnc3c2nnn3Cc2ccccc2)CC1`: the inhibition is 6.37% (inactive).

As to `COc1ccc(NC(=O)CSc2ncccc2C(=O)N2CCC(Cc3ccccc3)CC2)cc1OC`, the inhibition is -0.608% (inactive).

With `Cc1cccc(CNC(=O)CN2C(=O)C3CCCN3C(=O)c3cccc(C)c32)c1` (stereo not drawn), the inhibition was 5.77% (inactive).

On to `Cc1nc2cc(-c3noc(-c4sc(C)nc4C)n3)ccc2o1`, for which the inhibition was 7.81% (inactive).

`COCCn1c(=O)[nH]c2cc(C(=O)NCCNc3ccc([N+](=O)[O-])cc3C#N)ccc2c1=O`: the inhibition is 55.6% (active).

In the case of `COc1ccc(N2CC(c3nnc(NC(=O)CCc4ccccc4)s3)CC2=O)cc1` (stereo not drawn), the inhibition is 43.3% (active).

As to `O=C(NCCc1ccccc1)c1ccc2c(=O)nc3c(-c4ccccc4F)n[nH]n3c2c1`, the inhibition was 2.58% (inactive).

In the case of `CCS(=O)(=O)N1CC(=O)N(c2cccc(OC)c2)C(C)(C(=O)NCc2ccccc2)C1` (stereo not drawn), the inhibition is -0.355% (inactive).

Regarding `CNC(=O)N1C[C@H]2C[C@H](C(=O)Nc3ccc4c(c3)OCO4)[C@@H](C1)O2`, the inhibition was 37% (active).

As for `C[C@H](NC(=O)Cc1ccc(Cl)cc1)C(=O)N1CCC2(CC1)NCCc1[nH]cnc12`, the inhibition was 21.2% (inactive).

Take `COc1cccc(C2c3[nH]c4ccccc4c3C[C@@H]3C(=O)N(Cc4ccc5c(c4)OCO5)CC(=O)N23)c1` (stereo partly drawn): the inhibition was 13.4% (inactive).

As for `COc1cccc(NC(=O)Cn2c(-c3ccccc3)nc(C)cc2=O)c1`, the inhibition was 2.3% (inactive).

In the case of `CCC(=O)c1ccc(OCC(=O)Nc2ccc3nc(C)sc3c2)cc1`, the inhibition was -13% (inactive).

For the compound `CC(C)c1ccc(OCC(=O)NCc2nnnn2-c2ccc(Cl)cc2)cc1`, the inhibition was 4.83% (inactive).

`CC(Nc1nnc(Cc2ccccc2)c(=O)[nH]1)c1ccccc1` (stereo not drawn): the inhibition was 85.5% (active).

With `CC1(C)CCC2(C(=O)O)CC[C@]3(C)C(=CC[C@@H]4[C@@]5(C)CCC(O)C(C)(C)[C@@H]5CC[C@]43C)C2C1` (stereo partly drawn), the inhibition is 4.43% (inactive).

In the case of `COc1ccc(CNC(=O)Cn2c(C)nc3onc(C)c3c2=O)cc1`, the inhibition was 2.79% (inactive).

For `CCOc1ccc(-c2noc(-c3nn(-c4cccc(OC)c4)ccc3=O)n2)cc1`, the inhibition was 81.8% (active).

Regarding `COc1cccc(S(=O)(=O)N2CCC(c3nccc(C)n3)C2)c1` (stereo not drawn), the inhibition was 0.292% (inactive).

Take `O=C1NC(c2ccccc2)=N/C1=C/c1ccc(F)cc1`: the inhibition was -0.962% (inactive).

Turning to `Cc1ccc(CC(=O)N2CCN(C(=O)c3cc(-c4ccccn4)n[nH]3)CC2)cc1`, the inhibition is -164% (inactive).

As for `COc1cccc(CN2C(=O)c3ccccc3C2C(=O)NCc2ccccc2OC)c1` (stereo not drawn), the inhibition is 34.7% (active).

For `CC(C)(C)C(=O)Cn1c(=O)n(Cc2ccco2)c(=O)c2ccccc21`, the inhibition was -0.0891% (inactive).

In the case of `COc1cccc(NC(=O)c2nnn(Cc3nc(-c4cccc(C)c4)oc3C)c2N)c1`, the inhibition was -2.67% (inactive).

With `FC(F)(F)c1ccc(-c2cnc([C@@H]3COCCN3C3CCOCC3)[nH]2)cc1`, the inhibition was 2.96% (inactive).

As for `O=C(Nc1ccc2c(c1)OCO2)N1CCCCCC1`, the inhibition is 5.28% (inactive).

As to `COc1ccc(-c2cnoc2-c2ccc(O)cc2O)cc1OC`, the inhibition was 22% (inactive).

Consider `O=C(CSc1ncn[nH]1)NCc1ccc2c(c1)OCO2`, for which the inhibition was 19.2% (inactive).

As for `N#Cc1cccc(S(=O)(=O)c2c[nH]c3ccc(Cl)cc3c2=O)c1`, the inhibition was 46.9% (active).

With `O=C(NCc1noc(C2CCCC2)n1)C1CCCCC1`, the inhibition is 19.8% (inactive).

With `Cc1ccc2c(c1)CN(S(C)(=O)=O)CC1(CCN(CC(=O)N3CCCCC3)CC1)O2`, the inhibition was 0.0399% (inactive).

Turning to `CC(c1ccccc1)n1c(CCCNC(=O)C2CCCCC2)nc2ccccc21` (stereo not drawn), the inhibition is -8.43% (inactive).

Turning to `Cc1cccc(-c2nnc3ccc(N4CCC(C(=O)NC(C)Cc5ccco5)CC4)nn23)c1` (stereo not drawn), the inhibition was -6.13% (inactive).

Consider `Cc1nc(N)ncc1C(=O)N1CCCC(C)(C(=O)NC2CCCC2)C1` (stereo not drawn), for which the inhibition is 4.82% (inactive).

For the compound `O=c1[nH]c(-c2ccccn2)nc2c1CCN(Cc1cnn(-c3ccc(F)cc3)c1)C2`, the inhibition is -247% (inactive).

On to `CCOC(=O)c1c(NC(=O)c2ccco2)sc(Cc2ccc3c(c2)OCO3)c1C`, for which the inhibition was 20.7% (inactive).

`COc1cc(C(=O)Nc2ccc(-c3nc4cnccc4o3)cc2)cc(OC)c1OC`: the inhibition was -3.3% (inactive).

Regarding `Cc1ccc2occ(CC(=O)Nc3sc4c(c3C(=O)NCc3cccnc3)CCCC4)c2c1`, the inhibition was 20.7% (inactive).

Regarding `CC1[C@@H]2[C@@H](C(=O)N3CCOCC3)C[C@H](CN1S(=O)(=O)N(C)C)N2Cc1ccccc1` (stereo partly drawn), the inhibition is 0.42% (inactive).

For `Cc1ccc(Cn2cc(-c3noc(-c4ccc[nH]4)n3)nn2)cc1`, the inhibition is 35.7% (active).

Turning to `CCN1CCN(c2nc(F)c3c(c2F)S(=O)(=O)CCN3CC2CCCO2)CC1` (stereo not drawn), the inhibition is 25.6% (inactive).

As for `COc1cccc(C(=O)OCc2csc(-c3ccccc3)n2)c1OC`, the inhibition was 4.14% (inactive).

In the case of `Cn1c2c(c(=O)n(C)c1=O)C(c1cccc(Cl)c1Cl)CC(=O)N2` (stereo not drawn), the inhibition was -0.255% (inactive).

Turning to `COc1ccc(-c2noc(CN(C3CCCCC3)S(=O)(=O)c3ccc(OC)cc3)n2)cc1`, the inhibition is 14% (inactive).

As for `Cc1ccnc(C2CN(C(=O)CCn3cnc4ccccc43)CCO2)n1` (stereo not drawn), the inhibition is 19.3% (inactive).

`CN(C)S(=O)(=O)N1CCOC(c2cncc(-c3cccc(F)c3)n2)C1` (stereo not drawn): the inhibition was -2.26% (inactive).

`COc1ccc(-c2noc(-c3cccc(OCC(=O)NC(C)C)c3)n2)cc1`: the inhibition was -16.3% (inactive).

As to `COc1ccc(CC2c3cc(OC)c(OC)cc3CCN2C(=O)c2ccc(C)c(Cl)c2)cc1OC` (stereo not drawn), the inhibition was 36.3% (active).

As for `O=C(O)c1c2c(nc3ccccc13)/C(=C/c1ccc(F)cc1)CCC2`, the inhibition was 35.2% (active).

As for `O=C(NCc1ccc2c(c1)OCO2)C1CCCN(c2nc3ccc(Cl)cc3[nH]2)C1` (stereo not drawn), the inhibition is 7.49% (inactive).

Turning to `Cc1cc(=O)n(CC(=O)NCc2ccccc2)c(N2CCCC2)n1`, the inhibition is 2.35% (inactive).

As for `Cc1ccc(-c2ncc(C(=O)Nc3ccccc3C)c(-c3ccncc3)n2)cc1`, the inhibition was 41% (active).

In the case of `CCc1ccccc1NS(=O)(=O)c1c(C)[nH]c(C)c1C(=O)N1CCCC1`, the inhibition is 2.16% (inactive).

Consider `CC(C)Nc1ncnc2c1c(C(=O)N1CCCC1)c1ccccn12`, for which the inhibition was 55.5% (active).

As to `Cc1nc(-c2ccc(C)c(S(=O)(=O)NCC(=O)Nc3cccc(Cl)c3)c2)no1`, the inhibition is 7.8% (inactive).

Take `Cc1cc(NC(=O)COC(=O)c2cccc(C)c2O)ccc1Br`: the inhibition was 0.58% (inactive).

As for `Cc1cc(C)c2ccc(NC(=O)c3ccco3)nc2n1`, the inhibition was -8.62% (inactive).

On to `C=C1CCC2[C@](C)(CCC[C@]2(C)C(=O)OC)[C@H]1CCc1ccoc1C[N+](C)(C)Cc1ccccc1` (stereo partly drawn), for which the inhibition is 30.8% (active).

In the case of `CC(=O)N1Cc2ccccc2OC2(CCN(CC(=O)Nc3cccc(C)c3C)CC2)C1`, the inhibition was -15.9% (inactive).

On to `COc1cc(-c2nc3c4cnn(-c5ccccc5)c4ncn3n2)cc(OC)c1OC`, for which the inhibition is -3.12% (inactive).

For `COc1ccc(-c2noc(-c3ccc(N(C)Cc4ccco4)nn3)n2)cc1`, the inhibition was 35.7% (active).

Turning to `COc1cccc(NC(=O)CN2CCN(c3nc4ccc([N+](=O)[O-])cc4s3)CC2)c1`, the inhibition is -52.2% (inactive).

Regarding `CN(C)c1ccc(S(=O)(=O)NCC(=O)NCC2CCCCC2)cc1[N+](=O)[O-]`, the inhibition is -110% (inactive).

As to `O=C(CCc1nnc2n(Cc3ccccc3)c(=O)c3ccccc3n12)N1CCN(C(=O)c2ccco2)CC1`, the inhibition was 2.75% (inactive).

In the case of `O=C(O)c1cc(-c2cccc3ccccc23)n[nH]1`, the inhibition was -80.6% (inactive).

Regarding `O=C(COC(=O)CCc1nc2ccccc2c(=O)[nH]1)Nc1ccc(N2CCOCC2)cc1`, the inhibition is 2.83% (inactive).

Consider `Cc1cccc(NC(=O)N2CCCC3(CCCN3C)C2)c1` (stereo not drawn), for which the inhibition was -319% (inactive).

On to `CCc1cccc(C)c1NC(=O)Cn1nc2ccc(C(=O)NCc3ccccc3)cn2c1=O`, for which the inhibition was 74.5% (active).

Take `O=C(COC(=O)c1ccc(F)cc1)NC1CCCc2ccccc21` (stereo not drawn): the inhibition is 7.36% (inactive).

On to `Cc1cc(C)n(CCC(=O)NCC2CCOCC2)n1`, for which the inhibition was -2.76% (inactive).

Turning to `C=C1CCC2[C@](C)(CCC[C@]2(C)C(=O)OC)[C@H]1CCc1ccoc1/C=C/C(=O)O` (stereo partly drawn), the inhibition was 63.4% (active).

Turning to `COCCN1Cc2c(C(=O)N3CCCCC3)ncn2-c2ccccc2S1(=O)=O`, the inhibition was -27.7% (inactive).
